Source: PubChem BioAssay (NCI)
This is part of a sample that, as a whole, favours compounds with a hit. Of some 83,000 tested, about 20% had one in any assay.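 Compound tested at a single concentration for 48 hours in 96-well plates; a percent growth value below 10 was scored as active.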 Values without a mark were called inactive. The source made the active and inactive calls.

What was measured:
Assay in all cases: NCI-60 one-dose screen, 48 h (100 = growth as untreated, 0 = no growth, -100 = all killed)
Details in all cases: 10 µM unless noted
SK-MEL-2 melanoma = system: SK-MEL-2 melanoma
SN12C renal = system: SN12C renal
UO-31 renal = system: UO-31 renal
TK-10 renal = system: TK-10 renal
ACHN renal = system: ACHN renal
CAKI-1 renal = system: CAKI-1 renal
A498 renal = system: A498 renal
CCRF-CEM leukemia = system: CCRF-CEM leukemia
MOLT-4 leukemia = system: MOLT-4 leukemia
SR leukemia = system: SR leukemia
RPMI-8226 leukemia = system: RPMI-8226 leukemia
OVCAR-8 ovarian = system: OVCAR-8 ovarian
OVCAR-5 ovarian = system: OVCAR-5 ovarian
OVCAR-4 ovarian = system: OVCAR-4 ovarian
SK-OV-3 ovarian = system: SK-OV-3 ovarian
IGROV1 ovarian = system: IGROV1 ovarian
OVCAR-3 ovarian = system: OVCAR-3 ovarian
HS 578T breast = system: HS 578T breast
HL-60(TB) leukemia = system: HL-60(TB) leukemia

Row | Structure (SMILES) | growth (SK-MEL-2 melanoma) | growth (SN12C renal) | growth (UO-31 renal) | growth (TK-10 renal) | growth (ACHN renal) | growth (CAKI-1 renal) | growth (A498 renal) [%] | growth (CCRF-CEM leukemia) | growth (MOLT-4 leukemia) | growth (SR leukemia) | growth (RPMI-8226 leukemia) | growth (OVCAR-8 ovarian) | growth (OVCAR-5 ovarian) [%] | growth (OVCAR-4 ovarian) [%] | growth (SK-OV-3 ovarian) [%] | growth (IGROV1 ovarian) | growth (OVCAR-3 ovarian) | growth (HS 578T breast) [%] | growth (HL-60(TB) leukemia)
1 | CC[C@H](CC[C@@H](C)[C@H]1CC[C@H]2[C@@H]3CC[C@H]4C[C@]5(CC[C@]4(C)[C@H]3CC[C@]12C)OO[C@](C)(C(F)(F)F)O5)C(C)C | 101% | 81.2% | 78.8% | 109% | 98.7% | 81.7% | 97.3 | 100% | 95% | 93.9% | 98.3% | 97% | 74.3 | 88.4 | 89.9 | 79.3% | 93.2% | 99.8 | 
2 | COc1ccc(O)c2c(=O)c3c(OC)cc4c(c3oc12)[C@@H]1C=CO[C@@H]1O4 | 6.45% (active) | 73.1% | 51.9% | 36.8% | 5.59% (active) | 35.9% | 87 | 92.6% |  | -6.56% (active) | 63.5% | 50.6% | 55.2 | 40.8 | 35.6 |  | 52% | 114 | 65.8%
3 | CCC(=O)C(CC(C)[N+](C)(C)C)(c1ccccc1)c1ccccc1 (centres undefined) | 104% | 98.2% | 95.9% | 98.1% | 102% | 95.4% | 111 | 114% | 104% | 101% | 109% | 99.8% | 96.8 | 110 | 96.6 |  | 70.6% | 107 | 109%
4 | COC12CC3C4=CCOC5CC(=O)N6c7ccccc7C1(CCN2C4)C6C53 (centres undefined) | 108% | 119% | 92.7% | 100% | 113% | 102% | 94.6 | 99.7% |  |  | 104% | 91.8% | 121 | 97.5 | 107 | 108% | 117% | 117 | 
5 | N#CC(N)c1ccccc1 (centres undefined) | 122% | 104% | 86.3% | 109% | 105% | 102% | 81.2 | 107% |  | 101% | 99% | 106% | 101 | 110 | 115 | 115% | 106% | 98.5 | 102%
6 | CC12CCC3C(CCC4CC(O)CCC43C)C1CCC2=O (centres undefined) | 91.7% | 102% | 94.1% | 108% | 109% | 81.5% | 162 | 107% | 83.1% | 86.1% | 100% | 99.9% | 91.7 | 108 | 126 | 38.9% | 100% | 81.9 | 92.3%
7 | C[C@]12CCC3[C@@H](C[C@@H]4SC(Nc5ccccc5)=N[C@@]45CC(=O)CC[C@]35C)[C@@H]1CCC2=O (some centres undefined) | 6.9% (active) | -8.78% (active) | -89% (active) | -4.55% (active) | -62.4% (active) | -45.6% (active) | 63.7 | 3.23% (active) | -5.8% (active) |  | -14.8% (active) | -5.35% (active) | 31.2 | 31.7 | 56.9 | -11.3% (active) | -9.98% (active) | 41 | 6.25% (active)
